According to PubChem BioAssay AID1851 (National Center for Advancing Translational Sciences (NCATS), 2009):
“And” between values parts separate entries of the source, which are not always exact repeats. Identical values can stand only once. Among all 16,000 compounds or so, about 2,600 (16%) were called active. Inconclusive results (about 20%) are left out. The call rests on the fitted dose curve; in most records, active means well fitted curve in the direction sought with a large enough effect; inconclusive means small, poorly fitted or top-dose-only effect, or effect the other way; inactive means no such curve, though single readings can be large or run the other way. A selection follows.

target: Cytochrome P450 2D6 (Homo sapiens) (UniProt P10635); assay: Cytochrome panel assay with activity outcomes; details: recombinant CYP, pro-luciferin dealkylation, luminescence, p450-cyp2d6; series mostly up to 57.1 µM
Sequence (P10635 whole entry, looked up): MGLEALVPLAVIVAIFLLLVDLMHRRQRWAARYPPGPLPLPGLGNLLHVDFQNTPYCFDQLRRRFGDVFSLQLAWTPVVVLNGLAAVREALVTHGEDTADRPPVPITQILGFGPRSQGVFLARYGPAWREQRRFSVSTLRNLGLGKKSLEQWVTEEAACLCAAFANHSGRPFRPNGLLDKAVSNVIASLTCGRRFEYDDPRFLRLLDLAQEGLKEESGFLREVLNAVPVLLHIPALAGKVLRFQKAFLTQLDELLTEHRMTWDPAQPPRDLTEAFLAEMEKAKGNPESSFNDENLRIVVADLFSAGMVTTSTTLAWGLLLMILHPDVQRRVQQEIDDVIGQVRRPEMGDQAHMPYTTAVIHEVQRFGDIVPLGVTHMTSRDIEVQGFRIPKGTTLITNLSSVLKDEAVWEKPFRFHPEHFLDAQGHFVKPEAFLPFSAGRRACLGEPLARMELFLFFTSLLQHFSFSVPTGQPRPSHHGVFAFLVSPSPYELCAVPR
On the % scale 0 is the no-effect control and ±100 the full control effect.

Row | Structure (SMILES) | AC50 | activity, negative = inhibition
1 | CO[C@H]1COC(=O)[C@@H](C)COC(=O)[C@@H](Cc2ccccc2)NC(=O)C/C=C\[C@H]1C | – | 0.386% [at 11.4 µM] (inactive)
2 | COc1ccc(-n2c(=O)c(-c3cccs3)nc3cnc(Oc4ccccc4)nc32)cc1 | inactive | –
3 | COc1ccc(Oc2ncc3nc(-c4cccc(C#N)c4)c(=O)n(Cc4cccc(OC)c4)c3n2)cc1 | inactive | –
4 | O=c1cnc2cnc(Nc3ccccc3)nc2n1Cc1cccs1 | inactive | –
5 | CC(C)c1ccc(N(C(=O)C(F)(F)F)C(C(=O)NC2CCCCC2)c2ccncc2)cc1 (stereo not drawn) | inactive | –
6 | CCN(CC)CCCN(Cc1cc2ccc(C)c(C)c2[nH]c1=O)C(=O)NC1CCCCC1 | inactive | –
7 | CCCCCN(CCCCC)C(=O)[C@H](CCC(=O)O)NC(=O)c1ccc(Cl)c(Cl)c1 | inactive | –
8 | COc1ccc(NC(=O)c2cccs2)c([N+](=O)[O-])c1 | inactive | –
9 | Cc1ncc(CSC(=N)N)n1Cc1ccccc1 | – | -11.5% [at 11.4 µM] (inactive)
10 | COc1ccc(NC(=O)N2CC[C@@]3(CCCN(C(C)=O)C3)C2)cc1 | inactive | –
11 | NC(N)=NC(N)=Nc1ccc(S(=O)(=O)O)cc1 | – | 3.23% [at 11.4 µM] (inactive)
12 | CSc1nc2nc3c(c(=O)n2[nH]1)CN(Cc1ccccc1)CC3 | inactive | –
13 | NC(N)=N[C@@H]1C(O)[C@H](N=C(N)N)[C@@H](O)C(O)[C@H]1O (stereo partly drawn) | – | 4.19% [at 11.4 µM] (inactive)
14 | O=C(O)[C@@H](Cc1c[nH]c2ccccc12)C(=O)NO | – | 4.35% [at 11.4 µM] (inactive)
15 | COC(=O)C/C=C\[C@@H](C)[C@@H](/C=N\O[C@@H](C)c1cn([C@H]2COC[C@H]2O)nn1)NS(=O)(=O)c1ccc(C)cc1 | – | 5.15% [at 11.4 µM] (inactive)
16 | CCOC(=O)C1CCN(C(=O)C2CCN(c3nc4ccc(OC)cc4s3)CC2)CC1 | inactive | –
17 | O=C(NC1CCCC1)c1cnn2c(C(F)(F)F)cc(-c3ccco3)nc12 | inactive | –
18 | COC(=O)[C@@]1(Cc2ccc(F)cc2)[C@H]2c3cc(C(=O)N4CCCC4)n(Cc4ccccc4)c3C[C@H]2CN1C(=O)c1ccccc1 | inactive | –
19 | COc1ccc(C(=O)Nn2cnc3ccccc3c2=O)c(OC)c1 | inactive | –
20 | C#CCOCCCC(=O)O | – | 15.7% [at 11.4 µM] (inactive)
21 | Cc1noc(C)c1C(=O)N1CCC2(CCCN(Cc3ccccc3)C2)CC1 | inactive | –
22 | Cc1sc2ncnc(OCC(=O)NC(C)C)c2c1C | inactive | –
23 | COC(=O)CSc1nnc(-c2ccccc2OC)n1-c1ccc(C)cc1 | inactive | –
24 | CC(C)/C(=N/[N+](C)(C)C)c1ccccc1 | – | 6.75% [at 11.4 µM] (inactive)
25 | CSc1nsc(SC)c1NC(=O)Nc1ccccn1 | inactive | –

Row | Structure (SMILES) | AC50 | activity, negative = inhibition
26 | COc1ccc2[nH]cc(CCNc3cc(-c4ccccc4C)ncn3)c2c1 | 7.94 µM (active) | –
27 | CCOc1ccc(-n2ccnc2SCC(=O)Nc2nnc(CC)s2)cc1 | inactive | –
28 | O=C(O)Cc1cccnc1 | – | 16.4% [at 11.4 µM] (inactive)
29 | Cc1cc(C)cc(-n2nnc(C(=O)NCc3ccccc3Cl)c2N)c1 | inactive | –
30 | CN(C)c1ccc(O)c2c1C[C@H]1C[C@H]3[C@@H](N(C)C)C(=O)C(C(N)=O)=C(O)[C@]3(O)C(=O)C1=C2O | inactive | –
31 | CCc1cc2c(nc1CC)CCN(CC/C(C)=N/O[C@@H](C)CN1CCCc3nc(C)c(C)cc31)C2 | 3.98 µM (active) | –
32 | CC(=O)OC[C@@H]1O[C@H](CCO/N=C(\C)CCC(=O)OC[C@@H]2O[C@H](C#Cc3ccccc3)C=C[C@@H]2Oc2ccc(C)cc2)C=C[C@@H]1OC(C)=O | – | 15.9% [at 11.4 µM] (inactive)
33 | CCOC(=O)C(NC(C)=O)C(=O)O (stereo not drawn) | inactive | –
34 | CCCOc1ccc(-c2nc(N)n[nH]2)cc1 | inactive | –
35 | O=C(Nc1cccc(C(F)(F)F)c1)c1n[nH]c(Cn2cncn2)n1 | inactive | –
36 | Cn1c(=O)c2cn(-c3ccccc3)cc2n(C)c1=O | inactive | –
37 | O=C(NCC1COc2ccccc2O1)C1C2C=CC3(CN(Cc4cccs4)C(=O)C13)O2 (stereo not drawn) | 14.1 µM (active) | –
38 | Cc1cccc(NC(=S)NC(=O)c2cccs2)n1 | inactive | –
39 | O=C(Nc1ncc(Cc2ccccc2)s1)C1COc2ccccc2O1 (stereo not drawn) | inactive | –
40 | COc1ccccc1CNc1nc(-c2ccc3c(c2)OCO3)nc2ccccc12 | 10 µM (active) | –
41 | CC(C)NC(=O)N1CCC2(CC1)CCN(C(=O)c1cccc(F)c1)CC2 | inactive | –
42 | COc1ccc2nc(N3CCCC(C(=O)NCCCN4CCN(C)CC4)C3)sc2c1 (stereo not drawn) | 11.2 µM (active) | –
43 | O=C(CCn1c(=O)[nH]c2ccsc2c1=O)Nc1ccc(F)c(F)c1 | inactive | –
44 | Cn1c(=N)c(S(=O)(=O)c2ccc(F)cc2)cc2c(=O)n3ccccc3nc21 | 3.16 µM (active) | –
45 | Clc1ccc2c(c1)C(c1cccs1)=NNC(c1cccnc1)=N2 | 10 µM (active) | –
46 | COc1cccc(-c2cncnc2NCCN2CCOCC2)c1 | 10 µM (active) | –
47 | O=C(NCCc1ccccn1)c1cc(C(=O)C2CCCCC2)c[nH]1 | inactive | –
48 | Cc1cc(NC(=O)NC(=O)c2ccc(F)cc2F)n[nH]1 | inactive | –
49 | CCCN(C/C=C\I)[C@@H]1CCc2cccc(O)c2C1 | inactive | –
50 | COc1ccc(NC(=O)CN2CCN(CC(=O)Nc3ccccc3Cl)CC2)cc1 | inactive | –

Row | Structure (SMILES) | AC50 | activity, negative = inhibition
51 | C[C@@H](COc1ccccc1)N(CCCl)Cc1ccccc1 | 0.158 µM (active) | –
52 | CCn1c(C)nc2cc(C(=O)NNS(=O)(=O)c3ccccc3F)ccc21 | inactive | –
53 | CCOC(=O)C1=C(O)/C(=C/c2cc(OC)c(OC)c(OC)c2)N=C1C | inactive | –
54 | CCOC(=O)C(=Cc1ccc(F)cc1)C(=O)OCC | inactive | –
55 | COc1ccc(-n2c(=O)c(-c3cn(C)c4ccccc34)nc3cnc(OC)nc32)cc1 | inactive | –
56 | Cc1ccc(C(=O)NC(=S)NCC2CCCO2)cc1 (stereo not drawn) | inactive | –
57 | CCCc1nc2sc3ccccc3c(=O)c2c(=O)n1CCOC | inactive | –
58 | CN1CCN(c2ncc3nc(-c4cn(C)c5ccccc45)c(=O)n(-c4ccccc4)c3n2)CC1 | inactive | –
59 | O=C(O)COc1ccc(OCCNC[C@@H](O)COc2ccccc2)cc1 | inactive | –
60 | CN(C)CCNC(=O)Cn1nc(-c2ccc(Cl)cc2)ccc1=O | inactive | –
61 | COc1c(O)ccc2c1CN1CCc3cc4c(cc3[C@@H]1C2)OCO4 | 0.158 µM (active) | –
62 | COc1ccc(-c2nc3cnc(OC)nc3n(Cc3cccc(OC)c3)c2=O)cc1 | inactive | –
63 | CCOc1ccc(NC(=O)c2ccc(Br)o2)c([N+](=O)[O-])c1 | inactive | –
64 | Cc1ccc(/C(C#N)=C/c2cccc([N+](=O)[O-])c2)cc1 | – | 8% [at 11.4 µM] (inactive)
65 | COc1ccc2nc(NC(=O)CSc3nnc(C)s3)sc2c1 | inactive | –
66 | COc1ccccc1CNc1ccnc(-c2ccc3c(c2)OCO3)n1 | 0.794 µM (active) | –
67 | O=C1CCCCC(=O)c2ccccc2N1 | inactive | –
68 | c1ccc(-c2nc(CSc3n[nH]c(-c4cccs4)n3)cs2)cc1 | 1.12 µM (active) | –
69 | CC(=O)N(/N=C1\Sc2ccccc2C1=O)c1ccccc1 | inactive | –
70 | COc1ccc(S(N)(=O)=O)cc1C(=O)NCCCN1CCN(c2ccc(C)cc2)CC1 | inactive | –
71 | CCCCC(=O)NNC(=S)NC(=O)c1cccc([N+](=O)[O-])c1 | inactive | –
72 | Cc1ccc(CNC(=O)CCc2c(C)nc3ncnn3c2C)cc1 | inactive | –
73 | O=C(O)[C@@H]1[C@@H](C(=O)Nc2ncccn2)[C@@H]2C=C[C@@H]1O2 | – | 15.2% [at 11.4 µM] (inactive)
74 | C[C@H](Oc1ccccc1)C(=O)N[C@@H]1C(=O)N2[C@@H]1SC(C)(C)[C@@H]2C(=O)O | – | -1.89% [at 25.6 µM] (inactive)
75 | c1ccc(CNc2nc(-c3ccoc3)nc3ccccc23)cc1 | 10 µM (active) | –

Row | Structure (SMILES) | AC50 | activity, negative = inhibition
76 | Cc1sc(NC(=O)C2CCCCC2C(=O)O)c(C(N)=O)c1C (stereo not drawn) | inactive | –
77 | CCC(CC)c1nnc(NC(=O)c2cccc(S(=O)(=O)N3CCc4ccccc43)c2)s1 | inactive | –
78 | Nc1ncnc2c1ncn2[C@@H]1O[C@@H](C(=O)NC2CC2)[C@H](O)[C@@H]1O | inactive | –
79 | COC(=O)[C@@]1(Cc2ccccc2)[C@H]2c3cc(C(=O)N4CCCC4)n(Cc4cccc5ccccc45)c3C[C@H]2CN1C(=O)c1ccccc1 | inactive | –
80 | CCOC(=O)c1cnn(-c2ccccc2)c1-n1cccc1C(=O)C(=O)Nc1ccccc1C(F)(F)F | inactive | –
81 | CC[C@H]1C(=O)OC[C@H]1Cc1cncn1C | inactive | –
82 | CCC(=O)O[C@@]1(C(=O)SCF)[C@@H](C)C[C@H]2[C@@H]3C[C@@H](F)C4=CC(=O)C=C[C@@]4(C)[C@]3(F)[C@@H](O)C[C@]21C | inactive | –
83 | CC(=O)NC1(c2cccc(F)c2)CCN(CC(=O)NC(C)C)CC1 | inactive | –
84 | CC[N+](CC)(CC)CC(=O)Nc1c(C)cccc1C | inactive | –
85 | O=C(CS(=O)c1cccc(Cl)c1)Nc1ccccc1Cl (stereo not drawn) | inactive | –
86 | Cc1nc2cnc(N(C)C)nc2n(CCc2ccccc2)c1=O | inactive | –
87 | CC(C)NC(=O)c1ccc(-c2cccc(C(F)(F)F)c2)o1 | inactive | –
88 | CCOC(=O)c1cnc(-n2nc(C)cc2C)nc1NCCO | inactive | –
89 | CN1Cc2c(N)cccc2[C@H](c2ccccc2)C1 | 31.6 µM (active) and 6.31 µM (active) | –
90 | CS(=O)(=O)Nc1cccc(-c2nc(Nc3ccccc3)c3ccccc3n2)c1 | 10 µM (active) | –
91 | CC1CCCC(n2c(=S)[nH]c3ccccc3c2=O)C1C (stereo not drawn) | inactive | –
92 | CCOC(=O)N1CCN(Cc2nc3c(c(=O)[nH]c(=O)n3C)n2Cc2ccccc2C)CC1 | 12.6 µM (active) | –
93 | OCC1CCCN(Cc2ccc(-c3ccccc3)cc2)C1 (stereo not drawn) | 0.1 µM (active) | –
94 | O=C(Nc1cccc(-c2cnc3ccccc3n2)c1)c1ccc(Cl)cc1 | inactive | –
95 | CO[C@]1(NC(=O)Cc2cccs2)C(=O)N2C(C(=O)O)=C(COC(N)=O)CS[C@H]21 | inactive | –
96 | COCCNc1ncnc2ccc(-c3ccc(C(=O)N(C)C)cc3)cc12 | inactive | –
97 | COc1ccc(C(=O)[C@H](Br)[C@H](Br)C(=O)O)cc1 | – | -14.6% [at 11.4 µM] (inactive)
98 | OC(Cc1nc2ccccc2[nH]1)c1ccccc1Cl (stereo not drawn) | 1.12 µM (active) | –
